Bioassay records from PubChem.
GPR151 ag: activators of human GPR151, primary screen, cell-based, PathHunter beta-arrestin, luminescence. 650,000 compounds, 1% hits. PathHunter beta-arrestin GPR151 cells. activation, % at 11.2 µM. G-protein coupled receptor 151 (Homo sapiens), Q8TDV0; in the data active means activation above about 4.9%;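 further: 0% = median of compound wells and 100% = cells with positive control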
Target sequence (Q8TDV0 whole entry, looked up): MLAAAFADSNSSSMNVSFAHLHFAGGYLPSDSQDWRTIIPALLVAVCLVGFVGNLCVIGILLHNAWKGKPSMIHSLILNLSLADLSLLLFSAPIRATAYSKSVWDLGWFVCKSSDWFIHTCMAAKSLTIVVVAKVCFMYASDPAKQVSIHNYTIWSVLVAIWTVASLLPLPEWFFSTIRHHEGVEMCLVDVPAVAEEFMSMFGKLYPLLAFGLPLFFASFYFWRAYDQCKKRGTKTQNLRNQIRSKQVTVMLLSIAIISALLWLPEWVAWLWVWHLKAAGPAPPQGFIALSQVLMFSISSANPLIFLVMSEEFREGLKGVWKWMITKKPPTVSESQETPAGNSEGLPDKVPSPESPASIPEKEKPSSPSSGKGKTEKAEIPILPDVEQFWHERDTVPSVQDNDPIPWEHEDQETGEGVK
MITF primary: MITF inhibitors, primary screen, biochemical, AlphaScreen, human; inhibition, % at 2.6 µM; 650,000 compounds, 0.91% hits; AlphaScreen MITF homodimerization, bead proximity signal; AID 1259374, 2018; in the data active means inhibition above about 50%;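 further: 0% = vehicle wells with protein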
FBW7 act: FBW7 E3 ligase activators, primary screen, biochemical, AlphaScreen, human | normalized activity (activation), % at 26.1 µM | 650,000 compounds, 0.13% hits | AlphaScreen FBW7–phospho-cyclin E peptide binding, activator screen | F-box/WD repeat-containing protein 7 (Homo sapiens), Q969H0; in the data active means normalized activity above about 1.9%;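 further: purified mutant Fbw7 with reduced substrate affinity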
TEAD-YAP block: TEAD-YAP interaction inhibition, primary screen, TEAD-YAP interaction inhibitor project, luminescence, HEK-TIYL cells; TEAD-Gal4/YAP UAS-luciferase luminescence; inhibition, % at 9.12 µM; 640,000 compounds, 1.4% hits; AID 1259422, 2018; in the data active means inhibition above about 32%;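 further: 0% = median of test compound wells and 100% = reference inhibitor wells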
MITF confirm: MITF inhibitors, retest of hits, confirmation, biochemical, AlphaScreen, triplicate; 4,700 compounds, 16% hits; shares compounds with MITF primary; AlphaScreen MITF homodimerization, biotin/His-MITF beads; inhibition, % at 2.6 µM;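 active means inhibition above a cutoff derived from the DMSO control wells, cut at about 28% in these data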;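 further: 0% = MITF dimer wells with DMSO only; inhibitors lower the bead chemiluminescence by keeping MITF from dimerizing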
AlphaScreen DR: AlphaScreen optical interference compounds, dose response, counter-screen, biochemical, HTS; shares compounds with MITF primary; AlphaScreen optical interference counterscreen, cell-free; IC50, µM; 480 compounds, 6% hits; AID 1259373, 2018; call rule not given here
AlphaScreen intf2: AlphaScreen optical interference compounds, counter-screen for MITF inhibitor project, biochemical, triplicate | shares compounds with MITF primary | LysRS AlphaScreen counterscreen, signal interference | inhibition, % at 2.6 µM | 4,700 compounds, 7.6% hits | AID 1259376, 2018;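 active means inhibition above a cutoff derived from the DMSO control wells, cut at about 30% in these data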
The depositor's hits bear a star; nt = no result given. A selection: hits, their analogues and other compounds. The true share with any hit is near 3.5%.

SMILES	GPR151 ag	MITF primary	FBW7 act	TEAD-YAP block	MITF confirm	AlphaScreen intf2	others
CCc1cc2c(=O)c(-c3ccc4c(c3)OCCCO4)coc2cc1OC(C)C(=O)OC (stereo not given)	4	4	0	23	nt	nt
O=S(=O)(c1ccccc1)N1CCN(C2CCCCCC2)CC1	1	59*	0	-4	-14	-2
O=C(/C=C/c1ccco1)Nc1c[nH]c(=O)[nH]c1=O	-1	52*	1	-23	32*	16	AlphaScreen DR=>6.5
O=C(NCCCN1CCOCC1)c1ccc2c(=O)n(CC3CCCO3)c(SCc3cccc([N+](=O)[O-])c3)nc2c1 (stereo not given)	0	-3	0	-9	nt	nt
CC(=O)NCC(c1cccs1)S(=O)(=O)c1ccc(C)cc1 (stereo not given)	1	51*	1.9*	-7	60*	-8	AlphaScreen DR=>6.4
CCCCOc1ccc(CN2CCN(CCOCCO)CC2)cc1	2	76*	0	6	18	-1
C1=CC2CC1CC2CN1CCN(C2CCCCCC2)CC1 (stereo not given)	0	55*	0	14	-3	-6
CCOC(=O)c1ccccc1Nc1ccc([N+](=O)[O-])cc1C(=O)OCC	-1	5	0	8	nt	nt
COC(=O)c1ccc(=O)c2nc3/c(=C/O)c(O)cc(=O)c3[nH]c12	0	77*	0	-6	86*	-8
CCN1CCN(CCCOc2ccc(C)cc2Cl)CC1	0	68*	0	-6	12	14
COc1ccc(C(=O)NOC(=O)/C=C(/C)NCc2ccccc2)cc1	0	-1	0	1	nt	nt
Cc1cccc(NC(=O)CSc2ccc(-c3ccccn3)nn2)c1	-3	57*	0	-3	76*	99*
CCN1CCN(CCOc2ccccc2OCc2ccccc2)CC1	-3	66*	0	3	4	4
Cc1ccc(S(=O)(=O)NNC(=O)C23CC4CC(CC(C4)C2)C3)cc1	0	-5	0	9	nt	nt
COc1ccc(OC)c(C2C(C#N)=C(N)N(N(C)C)C3=C2C(=O)CC(C)(C)C3)c1 (stereo not given)	0	6	0	6	nt	nt
c1coc(CN2CCC(N3CCOCC3)CC2)c1	1	60*	1	12	13	16
COc1ccc(/C=C(\C#N)C(=O)Oc2ccc([N+](=O)[O-])c3cccnc23)cc1	-1	54*	-2	12	51*	99*
CCOc1ccccc1-n1c(O)c(/C=C2\C=CC=N2)c(=O)[nH]c1=O	0	13	0	24	nt	nt
CCN(CC)C(=O)C1CCCN(Cc2cccc(OC)c2)C1 (stereo not given)	1	56*	0	0	-1	2
CC(C)NC(=O)C1CCN(Cc2ccc(C(F)(F)F)cc2)CC1	-1	52*	1	1	-5	-5
CCCCCOc1ccc(/C=C/C(=O)Nc2nccs2)cc1OC	1	-18	0	2	nt	nt
CCOC(=O)C1CCN(Cc2ccc(C(F)(F)F)cc2)CC1	1	51*	0	2	-1	9
Cc1cnc(C(=O)Nc2cc(C(C)(C)C)no2)cn1	-1	21	0	-64	nt	nt
CCC(C)NCCCOc1cccc(Br)c1 (stereo not given)	0	80*	0	2	-7	10
COc1cccc(C(=O)N2CCN(Cc3ccccc3F)CC2)c1	-1	58*	1	3	13	9
SMILES	GPR151 ag	MITF primary	FBW7 act	TEAD-YAP block	MITF confirm	AlphaScreen intf2	others
O=C(CSc1ccc(-c2cccnc2)nn1)NCc1ccccc1	0	51*	0	8	5	-3
CCn1c(C)nc2cc(S(=O)(=O)Nc3ccccc3)ccc21	1	-4	0	-4	nt	nt
COc1cc(/C(C)=N/NC(=O)c2cc(-c3cccc4ccccc34)n[nH]2)ccc1O	0	9	1	-49	nt	nt
COCCNCCOc1c(C)cccc1C(C)(C)C	1	80*	0	4	8	6
CC(=O)c1ccc(S(=O)(=O)NCCC(C)C)cc1	1	5	0	8	nt	nt
CCOc1ccc(-c2cn3c(CC(=O)N4CCN(c5ccccc5)CC4)csc3n2)cc1	1	55*	0	0	4	6
CC(=O)c1cccc(-c2cccc(C(N)=O)c2)c1	5	0	0	-6	nt	nt
CN(/N=C1/C(=O)Nc2ccc(Br)cc21)c1ncccc1[N+](=O)[O-]	1	-3	0	-2	nt	nt
COc1ccc(C(=O)C(C)Sc2nc(C)cc(=O)[nH]2)cc1 (stereo not given)	-2	-11	1	-3	nt	nt
CC1=CC(C)(C)NC(=S)N1c1cc(Cl)cc(Cl)c1	-1	58*	0	-4	10	18
CCc1nc(NCCCCCO)c2nnn(Cc3ccccc3F)c2n1	1	59*	0	12	6	15
CC1CCN(Cc2nnnn2CC(=O)N2CCC(OCc3ccccn3)CC2)CC1	1	1	0	4	nt	nt
N#Cc1ccc(NC(=O)COC(=O)c2ccccn2)cc1	1	9	-1	4	nt	nt
CC(=O)Nc1ccc(C2C3=C(COC3=O)Nc3cc4c(cc32)OCO4)cc1 (stereo not given)	-1	11	0	-11	nt	nt
CC1CCCN(S(=O)(=O)c2ccc3nc(-c4ccccc4)[nH]c3c2)C1 (stereo not given)	-1	-2	0	-7	nt	nt
N#CC1(C#N)C(c2cccnc2)C(C(=O)c2ccccc2)N2c3ncccc3C=CC21 (stereo not given)	0	71*	0	-16	13	4
C=CCN=C(CC)C1=C(O)CC(C)(C)CC1=O	-1	1	0	-3	nt	nt
O=C(CC1CCCC1)N1CCN(c2ccc(-c3ccccn3)nn2)CC1	-1	111*	-1	-15	111*	101*
Cc1ccc2oc(-c3ccc(Cl)c(NC(=O)Cc4ccccc4)c3)nc2c1	-1	5	0	4	nt	nt
COc1ccccc1OCCN1CCOCC1	-1	54*	0	-4	6	9
CN(C)CCCN(CCCN(C)C)Cc1cccc(Oc2ccccc2)c1	1	24	0	-4	nt	nt
Cc1cccc(NC(=O)c2ccc(N3C(=O)C4C5C=CC(C5)C4C3=O)cc2)c1 (stereo not given)	1	76*	0	-16	4	10
Cc1nn(C)c(C)c1-c1nc(NCCN2CCOCC2)c2ncn(-c3ccccc3)c2n1	0	18	0	21	nt	nt
Cc1ccc(NC(=O)C(=O)/C=C(\O)c2ccccc2)c(C)c1	-1	35	0	-38	nt	nt
